These results are taken from PubChem BioAssay (EPA / NIEHS).

Broadly, the AC50 is the concentration at which the activity in the assay is half-maximal.

Read-out in one experiment: CD69, CD69 (gene 969)
As to the kind of experiment: BSK_LPS_CD69: BioMAP Diversity Plus: LPS Assay for CD69 Biomarker Activity (AID 2284303). The note with it: primary human HUVEC with PBMC. The essentials: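 Human umbilical vein endothelial cells co-cultured with PBMC under LPS stimulation, chemical exposure 24 h; cell-surface CD69 measured by ELISA and fitted in the positive direction versus DMSO.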

In the next experiment the test system is IYD (gene 389434). The experiment is described as follows: CCTE_GLTED_hIYD: CCTE's human Iodotyrosine Deiodinase (xIYD) Inhibition Assay, Great Lakes Toxicology and Ecology Division (GLTED) Lab (AID 2284317; active means hit-call score of the fitted dose curve at least 0.9, where 1 is the maximum;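 further: cell-free human IYD enzyme made in baculovirus insect cells; iodide freed from monoiodotyrosine measured by cerium arsenite color change at 420 nm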). The essentials:
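First, recombinant human IYD (baculovirus-insect cells), MIT and chemical incubated 3 h. Next, iodide isolated on Dowex. Finally, Sandell-Kolthoff rate read at 420 nm, with platewise normalization to MNT and solvent controls.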

Experiment [1] is described as follows: CCTE_Mundy_HCI_iCellGluta_NOG_NeuriteLength: CCTE's Neurite Outgrowth Assay in iCellGluta cells for Neurite Length, Mundy Lab (AID 2284318; active means hit-call score of the fitted dose curve at least 0.9, where 1 is the maximum). An outline of the steps:
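Automated high-content imaging of betaIII-tubulin (Alexa Fluor-488) and Hoechst-stained cells gave neurite length, normalized to the DMSO baseline.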

In another experiment the test system is TTR (gene 7276). The experiment is described as follows: CCTE_GLTED_hTTR_0.5uM: CCTE's human Transthyretin (hTTR) Inhibition Assay, with 0.5uM TTR, Great Lakes Toxicology and Ecology Division (GLTED) Lab (AID 2284320). An outline of the steps:
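Cell-free displacement assay in which human TTR at 0.5 uM was incubated with test chemical for 2 h. Displacement of the ANSA probe was read by fluorescence at 380 nm excitation/475 nm emission. Loss of signal was fitted in the positive direction versus DMSO.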

Experiment [2] is described as follows: IUF_NPC2a_radial_glia_migration_120hr: Leibniz Research Institute for Environmental Medicine (IUF) 120-hour Neural Progenitor Cell Migration Assay for Radial Glia Migration (NPC2a) (AID 2284298). An outline of the steps: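 Human fetal-cortex neural progenitor spheres (0.3 mm) plated on poly-D-lysine/laminin in N2 differentiation medium, exposed 120 h at 37C with half-medium renewal at day 3. Radial glia migration distance (um) measured from Hoechst-stained nuclei images; DMSO baseline.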

Experiment [3] can be described thus: IUF_NPC2a_radial_glia_migration_72hr: Leibniz Research Institute for Environmental Medicine (IUF) 72-hour Neural Progenitor Cell Migration Assay for Radial Glia Migration (NPC2a) (AID 2284299). An outline of the steps:
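Migration out of plated human neural progenitor spheres is scored at 72 h as the distance in um from the sphere core edge to the edge of the migration area. Values are the mean of four manual measurements per well, normalised to DMSO.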

Experiment [4] can be described thus: IUF_NPC2b_neuronal_migration_120hr: Leibniz Research Institute for Environmental Medicine (IUF) 120-hour Neural Progenitor Cell Migration Assay for Neuron Migration (NPC2b) (AID 2284300). An outline of the steps:
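0.3 mm hNPC spheres on poly-D-lysine/laminin in N2 differentiation medium exposed 120 h, half-medium refresh day 3; 7 concentrations, DMSO max 0.1%. Neuron (TUBB3) distance from sphere core by ICC imaging, normalised to radial glia migration.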

A short description of experiment [5]: IUF_NPC3_neuronal_differentiation_120hr: Leibniz Research Institute for Environmental Medicine (IUF) 120-hour Neuronal Differentiation Assay (NPC3) (AID 2284301). The essentials:
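Single 0.3 mm neurospheres from human fetal cortex were plated in differentiation medium containing test compound. Medium was half-replaced on day 3. After 120 h cells were fixed, immunostained and imaged, and neuronal fraction was scored against DMSO control.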

Experiment [6] in a line: IUF_NPC4_neurite_length_120hr: Leibniz Research Institute for Environmental Medicine (IUF) 120-hour Neuronal Morphology Assay for Neurite Length (NPC4) (AID 2284302). The essentials:
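Read-out is mean neurite length in µm of TUBB3-positive neurons, skeletonized from high-content fluorescence images after 120 h. Single 0.3 mm primary human neural progenitor spheres differentiated on poly-D-lysine/laminin under continuous compound exposure; DMSO was baseline.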

The nature of experiment [7]: IUF_NPC5_oligodendrocyte_differentiation_120hr: Leibniz Research Institute for Environmental Medicine (IUF) 120-hour Oligodendrocyte Differentiation Assay (NPC5) (AID 2284304; active means hit-call score of the fitted dose curve at least 0.9, where 1 is the maximum;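 further: primary human fetal neural progenitor spheres plated to migrate and differentiate; share of O4-positive cells among Hoechst nuclei found by CNN image analysis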). An outline of the steps:
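Human fetal neural progenitor spheres (0.3 mm) plated on poly-D-lysine/laminin in N2 differentiation medium and exposed for 120 h at 7 concentrations, with half-medium renewal at day 3. O4-positive cells identified by CNN, expressed as percent of Hoechst nuclei.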

Experiment [8] can be described thus: IUF_NPC4_neurite_area_120hr: Leibniz Research Institute for Environmental Medicine (IUF) 120-hour Neuronal Morphology Assay for Neurite Area (NPC4) (AID 2284305; active means hit-call score of the fitted dose curve at least 0.9, where 1 is the maximum). An outline of the steps:
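Neurite area is read out as the mean pixel area, excluding nuclei, of skeletonized TUBB3-positive neurons imaged after 120 h. Primary human neural progenitor spheres differentiated on poly-D-lysine/laminin with compound present from day 0. Activity was referenced to DMSO controls.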

Experiment [9] is described as follows: IUF_NPC2-5_cytotoxicity_72hr: Cytotoxicity Assessment at 72 hours in the Leibniz Research Institute for Environmental Medicine (IUF) Neural Progenitor Cell Migration and Differentiation Assay for Cytotoxicity (NPC2-5) (AID 2284306; active means hit-call score of the fitted dose curve at least 0.9, where 1 is the maximum;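 further: LDH release into supernatant measured by resorufin fluorescence marking membrane damage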). The essentials: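 Membrane integrity loss was scored from fluorescence (RFU) of resorufin generated by LDH in culture supernatant, 72 h after dosing. Differentiating human progenitor spheres received seven serial compound concentrations alongside a solvent control.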

Experiment [10] is described as follows: IUF_NPC2-5_cytotoxicity_120hr: Cytotoxicity Assessment at 120 hours in the Leibniz Research Institute for Environmental Medicine (IUF) Neural Progenitor Cell Migration and Differentiation Assay (NPC2-5) (AID 2284307; active means hit-call score of the fitted dose curve at least 0.9, where 1 is the maximum;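 on AC50: LDH released into supernatant as membrane damage marker via resorufin fluorescence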). The essentials: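 Human fetal (GW 16-19) neural progenitor spheres (0.3 mm) plated on poly-D-lysine/laminin in N2 differentiation medium, exposed 120 h with half-medium renewal at day 3; 7 concentrations plus solvent control, DMSO ≤0.1%. LDH release in supernatant read by resorufin fluorescence.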

The nature of experiment [11]: IUF_NPC2-5_cell_number_120hr: Cell Number Assessment at 120 hours in the Leibniz Research Institute for Environmental Medicine (IUF) Neural Progenitor Cell Migration and Differentiation Assay (NPC2-5) (AID 2284308).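 Further: count of Hoechst-stained nuclei in migration zone around plated human neural progenitor spheres.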 An outline of the steps: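 Human fetal neural progenitor spheres (0.3 mm) plated on poly-D-lysine/laminin in N2 differentiation medium, exposed five days across 7 concentrations with half-medium refresh at day 3. Hoechst-positive nuclei counted in migration area at 120 h, relative to DMSO.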

A short description of experiment [12]: IUF_NPC2-5_viability_120hr: Viability Assessment at 120 hours in the Leibniz Research Institute for Environmental Medicine (IUF) Neural Progenitor Cell Migration and Differentiation Assay (NPC2-5) (AID 2284312). An outline of the steps:
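Alamar blue resorufin fluorescence read after 5 days of differentiation, with compound present from day 0 and replenished at day 3. Primary hNPC spheres on laminin-coated plates, 37C; seven concentrations plus solvent control, fitted against DMSO.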

Experiment [13] can be described thus: CCTE_Deisenroth_5AR_NBTE_donor: CCTE's 5alpha-reductase NanoBRET Target Engagement Assay […], Deisenroth Lab (AID 2284319). As to conditions: actives raise or lower the signal. The essentials:
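In this secondary endpoint, donor luminescence from SRD5A2-NanoLuc in transfected HEK293T flags artifacts. Test chemical (10 nM - 29.9 uM) is present five hours, tracer the last two; mock-tracer wells run plate-matched; data fitted bidirectionally against DMSO.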

Where “and” joins values, the source holds several entries; their conditions need not be identical. Equal values may be shown once. Records with an inconclusive call do not appear. Calls of active or inactive are those of the source. How the source made its calls, unless noted: active means hit-call score of the fitted dose curve at least 0.9, where 1 is the maximum; inactive means score below 0.9.

Regarding `O=P(O)(O)CCC(F)(F)C(F)(F)C(F)(F)C(F)(F)C(F)(F)C(F)(F)C(F)(F)C(F)(F)F`, the outcome with CD69, CD69 (gene 969) was “inactive”; in the experiment on IYD (gene 389434), “inactive”; in experiment [1] it was “inactive”. The AC50 with TTR (gene 7276) was 2.24 µM (active).
`O=C1NS(=O)(=O)c2ccccc21`: the outcome in experiment [2] was “inactive”; in experiment [3] it was “inactive”; in [4] it was “inactive”; in [5], “inactive”; in experiment [6], “inactive”; in the experiment with CD69, CD69 (gene 969) it was “inactive”. Further, the call in experiment [7], in experiment [8], in experiment [9], in experiment [10], in [11] and in experiment [12] was inactive. In addition, the call in experiment [1] was inactive.
In the case of `CC(C)c1c(C(=O)Nc2ccccc2)c(-c2ccccc2)c(-c2ccc(F)cc2)n1CC[C@@H](O)C[C@@H](O)CC(=O)O`, the compound was classed as inactive in [2], in [3], in experiment [4], in [5], in experiment [6] and in [7]. Moreover, the call in experiment [8], in [11] and in experiment [12] was inactive. Also, the concentration at half-maximal activity (AC50) in [9] was 2.54 µM (active); in experiment [10], 1.75 µM (active); in [1], 0.0462 µM (active).
As for `OCC(F)(F)C(F)(F)C(F)(F)C(F)(F)C(F)(F)C(F)(F)C(F)(F)C(F)(F)C(F)(F)C(F)(F)C(F)(F)F`, the outcome in the experiment with CD69, CD69 (gene 969) is “inactive”; in experiment [1], “inactive”.
Take `O=C(O)C(F)(F)OC(F)(F)C(F)(F)OC(F)(F)C(F)(F)OC(F)(F)C(F)(F)C(F)(F)C(F)(F)F`: the half-maximal activity concentration (AC50) with CD69, CD69 (gene 969) was 39.9 µM (active) and 41.2 µM (active); in the experiment with IYD (gene 389434) it was 93.2 µM (active); with TTR (gene 7276), 1.11 µM (active).
`CCCCCCc1ccc(N)cc1`: the call in experiment [13] was inactive.
Consider `CC(=O)Nc1ccc(O)cc1`, for which the call in experiment [2], in [3], in experiment [4], in experiment [5], in experiment [6] and in [7] was inactive. Also, the outcome in [8], in [9], in experiment [10], in experiment [11] and in experiment [12] was inactive.
